# Experimental data taken from ChEMBL document CHEMBL3433997, “St. Jude Leishmania screening dataset” (2016).
# How the values were obtained:
# Type in all cases: functional
# [1] = molecular target: Solute carrier family 2, facilitated glucose transporter member 1 (Homo sapiens) (UniProt P11166); experiment: ST_JUDE_LEISH: Cytotoxicity at 2uM final concentration against transgenic Leishmania Mexicana promastigotes LmGLUT1 that are glucose transport deficient and complemented with the human glucose transporter GLUT1. Activity is measured by DNA content using SYBR green in vitro
# Sequence of Solute carrier family 2, facilitated glucose transporter member 1 (Homo sapiens) (P11166 whole entry): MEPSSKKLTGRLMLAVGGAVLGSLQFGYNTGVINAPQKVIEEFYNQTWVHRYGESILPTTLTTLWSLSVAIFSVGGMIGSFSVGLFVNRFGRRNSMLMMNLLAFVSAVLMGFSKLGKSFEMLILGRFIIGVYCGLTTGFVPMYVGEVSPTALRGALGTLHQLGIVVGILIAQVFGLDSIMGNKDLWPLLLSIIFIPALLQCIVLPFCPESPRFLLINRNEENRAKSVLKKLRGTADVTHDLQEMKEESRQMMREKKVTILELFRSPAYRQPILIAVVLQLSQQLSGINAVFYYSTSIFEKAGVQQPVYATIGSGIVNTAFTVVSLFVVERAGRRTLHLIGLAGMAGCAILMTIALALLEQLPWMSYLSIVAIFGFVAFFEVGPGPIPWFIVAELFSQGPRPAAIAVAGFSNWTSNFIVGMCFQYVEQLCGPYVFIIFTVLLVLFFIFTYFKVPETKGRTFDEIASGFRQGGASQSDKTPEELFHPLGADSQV
# [2] = molecular target: Hexose transporter 1 (Plasmodium falciparum) (UniProt O97467); experiment: ST_JUDE_LEISH: Cytotoxicity at 2uM final concentration against transgenic Leishmania Mexicana promastigotes LmPfHT that are glucose transport deficient and complemented with the Plasmodium falciparum hexose transporter. Activity is measured by DNA content using SYBR green in vitro
# [3] = molecular target: Glucose transporter (Leishmania mexicana) (UniProt O61059); experiment: ST_JUDE_LEISH: Cytotoxicity at 2uM final concentration against transgenic Leishmania Mexicana promastigotes LmGT2 that are glucose transport deficient and complemented with the L. Mexicana glucose transporter 2. Activity is measured by DNA content using SYBR green in vitro
Structure (SMILES),inhibition [1] [%],inhibition [2] [%],inhibition [3] [%]
Cc1cc(-c2cccc(CNCCc3ccc(Cl)cc3)c2)cnc1N,6.5,6.59,7.77
Cc1ccc(NC(=S)NC2CCN(CCCCCNC(=O)/C=C/c3ccc(Cl)c(Cl)c3)CC2)cc1Cl,-0.23,-0.31,-1.1
COc1cncc(/C=C/c2cncc(C(=O)NCCc3ccc(Cl)cc3Cl)c2)c1,4.53,5.13,3.94
COc1cccc(CNC[C@@H](O)[C@H](Cc2ccccc2)NC(=O)c2cc(C(C)C)cc(N3CCCC3=O)c2)c1,-1.08,0.91,-1.21
CN1CCCN(c2ccnc3cc4c(cc23)N(C(=O)c2ccc(C(F)(F)F)cc2)CC4)CC1,5.22,5.41,7.79
O=C(/C=C/c1ccc(Cl)c(Cl)c1)NCCCCN1CCCN(C(=O)Nc2ccc(F)c(Cl)c2)CC1,3,1.91,-0.33
Cc1c(CC(=O)NCCC2CCN(CCCCCNC(=O)/C=C/c3ccc(Cl)c(Cl)c3)CC2)sc2ccc(Cl)cc12,4.42,5.42,6.13
CC(C)NCc1ccc(-c2ccc(NC(=O)c3cccc(Cl)c3)cc2)cc1,-2.83,-1.18,-3.53
CC(C)CN1CCC(COc2ccc3ncn(-c4cc(O[C@H](C)c5ccccc5C(F)(F)F)c(C(N)=O)s4)c3c2)CC1,77.7,74.7,60.6
O=C(N[C@H]1CCN(Cc2ccc(OCCN3CCCC3)c3ccccc23)C1)c1ccc(Cl)c(Cl)c1,1.59,2.72,-2.78
CCOC(=O)C(C(C)=O)C(c1ccccc1)C(C(C)=O)C(=O)OCC (configuration not stated),3.08,4.69,0.94
O=C(Nc1ccc2c(c1)CCN(C1CCC1)CC2)c1ccc(-c2cn3ccccc3n2)cc1,3.01,1.01,3.48
O=C(NCc1ccccc1)c1nn(CCCN2CCC(N3CCCC3)CC2)cc1-c1ccc(Cl)c(Cl)c1,4.94,0.77,0.9
O=C(NCCCCCN1CCC(c2c[nH]c3ccccc23)CC1)c1ccc(Cl)c(Cl)c1,2.42,4.92,2.52
C[C@H](NC(=O)c1c(CN2CCC(N3CCCCC3=O)CC2)c(-c2cccs2)nc2ccccc12)C1CCCCC1,4.3,0.29,0.41
Cc1cc(NC(=O)c2ccco2)ccc1OC1CCN(Cc2ccccc2)CC1,0.52,4.72,1.9
C=CCOC(=O)N1CCC(CNCc2ccc(-c3ccc(-c4nc5ccccc5[nH]4)s3)cc2)C1 (configuration not stated),5.91,6.02,5.42
CCOc1ccc2nc(N(CCCn3ccnc3)C(=O)C=Cc3cccs3)sc2c1,3.54,2.73,-8.76
O=C(Nc1ccc(Cl)c(Cl)c1)N1CCc2cc3nccc(N4CCN5CCC[C@H]5C4)c3cc21,3.24,4.53,4.1
N=C(N)NN=Cc1c2ccc(Cl)cc2c(Cl)c2ccc(Cl)cc12,83.8,23.8,61.9
Cc1ccc2c(OCCN3CCC(Cc4cc5c(cc4F)OCC(=O)N5)CC3)cc(F)cc2n1,5.35,4.63,3.85
O=S(=O)(Nc1ccc(-c2ccc(CN3CCCC3)cc2)cc1)c1cccc2cccnc12,78,85.2,71.7
CC(C)CCNC(=O)C1Cc2c([nH]c3ccc(Br)cc23)C2(CCN(Cc3ccccc3)CC2)N1 (configuration not stated),104,103,94.2
Cc1ccccc1Nc1nc(NCc2ccccc2)nc2ccccc12,14.9,10.9,5.77
CN(c1ccc2c(c1)nc(NCc1ccc(F)cc1)n2C)c1ccnc(Nc2ccc(CS(C)(=O)=O)cc2)n1,-0.61,-0.52,-1.02
CC(C)CCN1CCC(Oc2ccc(NC(=O)c3ccc4ncccc4c3)cc2Cl)C1 (configuration not stated),1.24,2.56,1.94
COc1cc2nc(N3CCN(c4nc(N)c5cc(OC)c(OC)cc5n4)CC3)nc(N)c2cc1OC,5.24,4.56,4.05

Structure (SMILES),inhibition [1] [%],inhibition [2] [%],inhibition [3] [%]
O=C(NC1CCCC1)c1ccc(N2CCC(NCc3cc4cc(Cl)ccc4[nH]3)CC2)cc1,2.79,3.34,2.98
NCC1CCCN1Cc1ccc(-c2cccc(-c3nc4cc(F)ccc4[nH]3)c2)cc1 (configuration not stated),3.25,1.31,1.35
CCOC(=O)c1cc(Cl)ccc1OCCCON1C(=N)N=C(N)NC1(C)C,1.75,3.52,3.08
Cc1cccn2c(=O)c3cc(C(=O)NC4CCCCC4)c(=N)n(CCCn4ccnc4)c3nc12,-2.65,-2.23,-4.98
Cc1noc(C)c1-c1cccc(CNCc2ccc(-c3ccc(-c4nc5cc(C(F)(F)F)ccc5[nH]4)s3)cc2)c1,3.88,3.12,0.04
CCCCCCCC/C=C\CCCCCCCC(=O)NCc1ccc(O)c(OC)c1,8.15,7.4,5.67
COC(=O)[C@@H](NC(=O)[C@@H](Nc1ccc(C#N)c2ccccc12)C(C)(C)C)c1ccc(O)cc1,2.65,1.12,0.19
CC1CCc2c(C(=O)N3CCc4ccccc4C3)csc2C1 (configuration not stated),1.39,0.87,0
CC(=O)N1CCN(c2ccc(NC(=O)c3oc(-c4ccccc4)nc3C(F)(F)F)cn2)CC1,1.92,1.42,1.05
Cc1cccc2nc(-c3cccc(-c4cccc(C(=O)NCCc5cn(C)cn5)c4)c3)[nH]c12,-0.8,-0.53,0.89
O=C(Nc1ccc(Cl)cc1)Nc1ccc2c(c1)N1CCN=C1S2,-0.81,-1.2,5.02
O=C(/C=C/c1ccc(Cl)c(Cl)c1)NCCCCCN1CCCC(C(=O)Nc2ccc(F)c(Cl)c2)C1 (configuration not stated),3.02,5.25,4.87
O=C(NC1CCN(c2ccnc3cc(Cl)ccc23)C1)c1ccc(C(F)(F)F)cc1 (configuration not stated),3.93,3.66,0.57
NC1=Nc2ccc(Cl)cc2C1(O)c1ccccc1 (configuration not stated),1.25,1.33,0.97
COc1c(Br)cc(Br)cc1-c1ccc(CN2C3CCCC2CCC3)[nH]1,4.44,7.84,2.48
COc1c(C2=CCN(CCCCNC(=O)c3ccc(-c4ccc(C#N)cc4)cc3)CC2)ccc2c1CCCC2,0.4,-0.52,0.06
CS(=O)(=O)CCNCc1cc(-c2cc3ncnc(Nc4ccc(OCc5cccc(F)c5)c(Cl)c4)c3s2)cs1,5.58,6.19,5.4
COc1cccc(CNC(=O)[C@H]2CNCCN2C(=O)CCCc2ccccc2)c1,3.03,-0.14,5.01
CC(C)(C)N1CCC(N(Cc2ccc(-c3ccc(C(F)(F)F)cc3)cc2)C(=O)Cn2c(CCc3cccc(F)c3F)cc(=O)c3cccnc32)CC1,-0.12,-1.34,-1.6
CC(C)c1ccc(CN2CCC(CNC(=O)c3cc(-c4ccc(N(C)C)cc4)cs3)C2)cc1 (configuration not stated),2.27,3.51,2.27
O=S(=O)(NCCN1CCCC1)c1cccc(-c2ccc(CNCc3ccc(F)cc3)cc2)c1,7.08,3.37,4.19
O=C(Nc1cccc(-c2cccc(-c3nc4cc(C(F)(F)F)ccc4[nH]3)c2)c1)c1ccc(=O)[nH]n1,10.7,9.47,9.62
CC(C)(C)c1nn(-c2ccccc2)c2[nH]c(=O)c(CNC3CCCCC3)cc12,1.69,1.5,2.72
COc1cccc(-c2ccc3ccnc(N)c3c2)c1,4.14,4.24,2.03
Cc1cc(N[C@@H](Cc2ccccc2)C(=O)Nc2ccccc2)nc(NCCc2cccs2)n1,4.14,2.39,1
COc1ccc2nc(N3CCN(C(=O)OC(C)(C)C)CC3)nc(NCCCc3ccccc3)c2c1,28.4,23.1,8.03
CCCC(C)c1ccc(N2C(N)=NC(N)=NC2(C)C)cc1 (configuration not stated),2.85,2.75,0
